# A selection: hits, their analogues and other compounds. The true share with any hit is near 1.3%.
# PGC1a acetyl inh: inhibitors of PGC1a acetylation signal, primary screen, cell-based, U2OS, AlphaScreen, inhibitor mode; AlphaScreen anti-acetyl-lysine; with virally co-expressed GCN5 acetyltransferase; AID 651687, 2012; actives 0.17% (n = 350,000); inhibition, % at 15.6 µM;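 active = every replicate shows inhibition of at least 40%; inconclusive = mean inhibition at least 40% but some replicate below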;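 note: 0% = neutral control wells and 100% = positive control wells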
# Rce1 inhib: yeast Rce1p protease inhibitors, primary screen, biochemical, fluorescence, cell-free homogeneous; AID 2563, 2010; calls only; actives 0.27% (n = 290,000); yeast membranes, quenched prenylated peptide cleavage fluorescence;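 active = fall in fluorescence gain of 50% or more versus controls, with final raw signal at or below 3038400; inconclusive = same 50% fall but final raw signal above 3038400; inactive = fall in fluorescence gain under 50%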;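 note: plate controls were neutral control wells for no effect and wells lacking membranes for full effect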
# Target sequence (Q03530 whole entry, looked up): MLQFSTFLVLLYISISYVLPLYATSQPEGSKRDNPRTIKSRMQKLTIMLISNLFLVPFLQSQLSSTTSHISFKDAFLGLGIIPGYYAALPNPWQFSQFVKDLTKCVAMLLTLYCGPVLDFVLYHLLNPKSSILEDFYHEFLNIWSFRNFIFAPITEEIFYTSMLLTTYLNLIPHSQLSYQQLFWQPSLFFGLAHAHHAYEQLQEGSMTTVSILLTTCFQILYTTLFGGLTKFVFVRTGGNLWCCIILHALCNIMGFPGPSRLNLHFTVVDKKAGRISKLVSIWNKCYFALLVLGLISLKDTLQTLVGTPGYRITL
# HIF act: HIF pathway transcriptional activators, primary screen, cell-based, U2OS HRE-luciferase, luminescence; AID 1910, 2009; actives 0.32% (n = 300,000); U2OS HRE-luciferase reporter; normalized: DMSO 0%, desferrioxamine 100%; activation, % at 7.5 µM (by protocol);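 active = mean activation of at least 10% of the iron chelator positive control signal, with at least half of replicates also reaching 10%; inconclusive = mean and replicate majority disagree about reaching 10%; inactive = mean and most replicates under 10%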
# AI-2 QS modul: Vibrio harveyi AI-2 quorum sensing modulators, primary screen, JMH597 strain, luminescence/OD600 ratio; activity change, % at 7.5 µM; actives 0.4% (n = 300,000); Vibrio harveyi JMH597 AI-2 luminescence/OD600 ratio, 9 h; active compounds read low; strain lacks LuxN and CqsS sensors; 0 = neutral-control median; in the data active = activity change below about -75%, passing the limit was not always enough; inconclusive = no clear call, values can overlap the other calls;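 note: luminescence divided by OD600 gain over 9 h not by final OD600 alone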
# Statin myotox sup: suppressors of statin myotoxicity in C2C12 myotubes, primary screen, cell-based, single point, plate reader; C2C12 myotubes + simvastatin, ATP luminescence, 48 h; scaled: DMSO 0, geranylgeraniol control 100; rescue of ATP level, % at 7.49 µM; actives 0.78% (n = 330,000); AID 602340, 2012;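 active = mean ATP rescue above about 67%, or every replicate alone reaching that limit, limit read from the data, passing the limit was not always enough; inconclusive = no clear call, values can overlap the other calls; inactive = mean under the limit and some replicate under it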;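 note: myotubes were challenged with 10 µM simvastatin during compound exposure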
# Active calls of the source: *; i = inactive; ? = inconclusive; nt = no result shown; + = active, no number.
SMILES,PGC1a acetyl inh,Rce1 inhib,HIF act,AI-2 QS modul,Statin myotox sup
C[C@@H]1CN([C@@H](C)CO)C(=O)Cc2cc(NC(=O)Nc3cccc4ccccc34)ccc2O[C@H]1CN(C)S(C)(=O)=O,-3.6,nt,nt,nt,19.9
C[C@H]1CN([C@@H](C)CO)C(=O)c2cc(C3=CCCCC3)cnc2O[C@H]1CN(C)C(=O)NC1CCCC1,-5.0,nt,nt,nt,4.3
C[C@H]1CCCCO[C@@H](CN(C)C(=O)Nc2ccc(F)cc2)[C@@H](C)CN([C@@H](C)CO)C(=O)c2cc(NC(=O)c3ccccc3)ccc2O1,2.5,nt,nt,nt,nt
COc1ccc(NC(=O)CCSc2nnnn2C)cc1,-1.2,i,-0.6,1.8,6.5
COc1ccc(OC)c(S(=O)(=O)N(C)CC(=O)N2CCCCC2)c1,nt,i,0.0,25.1,5.0
Cc1ccc(NC2=C/C(=N\S(=O)(=O)c3cccs3)c3ccccc3C2=O)c(C)c1,92.9*,i,-31.7,28.8,nt
Cc1cc(C)cc(NC(=O)c2ccc([N+](=O)[O-])o2)c1,-246.5,i,1.3,-110.1*,nt
Cc1ccc2sc(N3CCN(C(=O)c4ccc([N+](=O)[O-])o4)CC3)nc2c1C,-0.1,i,0.0,22.4,85.0*
O=C(O)c1ccc(N=Nc2c(O)[nH]c3ccccc23)cc1,48.9*,i,-1.7,55.4,nt
COC(=O)c1ccc(NC(=O)CSc2n[nH]c(-c3ccncc3)n2)cc1,-13.7,i,0.3,21.2,76.8*
O=C(CN1C(=O)C2CC=CCC2C1=O)Nc1nccs1 (configuration not stated),50.1*,i,-0.4,6.5,nt
Nc1nonc1-n1nnc(C(=O)N/N=C/c2cccc(Cl)c2)c1CSc1ccc(Cl)cc1,nt,+,-0.9,2.6,-17.7
COc1cc(NC(=O)Cc2ccccc2)c(C(=O)O)cc1OC,nt,i,0.0,27.0,nt
COc1ccc(OCC(=O)NNC(=O)c2c(-c3ccccc3Cl)noc2C)cc1,61.7*,i,-0.6,38.9,1.1
COCC(=O)Nc1ccc2c(c1)C(=O)N(C)C[C@H](OC)[C@H](C)CN(C(=O)NC(C)C)[C@H](C)CO2,-10.1,nt,nt,nt,8.5
CO[C@H]1CN(C)C(=O)c2ccc(NC(=O)c3ccc(F)cc3)cc2OC[C@@H](C)N(C(=O)CN(C)C)C[C@@H]1C,-32.3,nt,nt,nt,9.4
O=C(Cc1ccc(Cl)cc1)c1ccc(O)cc1,11.3,i,2.1,3.0,nt
Cn1cccc1/C=N/n1c(-c2ccc(Cl)cc2)n[nH]c1=S,2.1,i,0.3,0.6,nt
COc1ccccc1OCC(=O)NNC(=O)c1c(-c2ccccc2Cl)noc1C,15.3,i,-0.4,26.4,nt
COc1ccc(OC)c(S(=O)(=O)Nc2ccccc2C)c1,-18.6,i,0.3,16.1,100.3*
Cc1occc1C(=O)NC1CCCCCC1,-14.6,i,13.0*,27.4,4.2
Cc1cc(C)n2cc(CSc3nncn3C)nc2n1,3.3,+,-0.2,12.2,nt
c1ccc(N2CCN(c3ccccc3)C2c2ccncc2)cc1,91.3*,i,1.3,7.0,19.7
Cc1cc(NC(=O)C(Cl)c2ccccc2)no1 (configuration not stated),9.2,i,-8.6,-86.0*,7.2
CC(C)C(=O)Nc1ccc2c(c1)C(=O)N(C)[C@H]1CC[C@@H](CC(=O)NCc3ccc(F)cc3)O[C@@H]1CO2,-0.8,nt,nt,nt,3.7
SMILES,PGC1a acetyl inh,Rce1 inhib,HIF act,AI-2 QS modul,Statin myotox sup
O=C(CCC(=O)c1ccc(F)cc1)Nc1cccc(C(F)(F)F)c1,-0.1,i,-0.4,-77.5*,-4.1
Cc1ccc2cc(CN(Cc3ccco3)C(=O)c3ccccc3)c(=O)[nH]c2c1C,-5.9,i,0.1,24.7,137.4*
COc1cc(NC(=O)Cc2cccc3ccccc23)c(C(=O)O)cc1OC,nt,i,-0.8,8.8,82.9*
CCC(C)Sc1ccc([C@@H]2[C@@H]3C(=O)N(CC)C(=O)[C@@H]3[C@]3(C(=O)OC)CCCCN23)cc1OC (some centres not stated),-9.3,nt,nt,nt,138.5*
C/C(=N\NC(=O)CNc1cccc(Cl)c1C)C1CC1,1.5,i,0.3,11.2,nt
Cc1cc(C)cc(Nc2nc(-c3ccc(S(=O)(=O)N4CCCC4)cc3)cs2)c1,nt,+,0.2,-3.6,nt
COc1ccc(S(=O)(=O)N(C)C[C@H]2OCCCC[C@@H](C)Oc3ccc(NC(=O)Nc4ccccc4)cc3C(=O)N([C@@H](C)CO)C[C@H]2C)cc1,-36.7,nt,nt,nt,nt
COc1ccc(NC(=O)Nc2cccc3c2O[C@@H](CN(C)Cc2ccccc2)[C@@H](C)CN([C@H](C)CO)C3=O)cc1,-3.4,nt,nt,nt,-10.8
COc1ccccc1N(CC(=O)NC(C)(C)C)C(=O)Cn1nnc(-c2ccc(C)o2)n1,-10.7,i,-0.2,19.5,10.8
C#Cc1ccc(CN2CCCC(C(=O)Nc3ccccc3Oc3cccnc3)C2)cc1 (configuration not stated),-1.4,i,-0.4,-6.1,91.4*
c1ccc(-n2ncc3c(NCc4ccco4)ncnc32)cc1,-7.8,i,9.5*,22.3,-14.1
COc1ccc(S(=O)(=O)N2CCN(Cc3cccc(Cl)c3)CC2)cc1,-2.3,i,-0.2,2.6,105.3*
COC(=O)CCC(=O)Nc1sc(C)c(C)c1C(N)=O,1.4,i,-0.1,13.7,110.7*
CC1=CC2=NC(=O)CC(C)(C(=O)N(CC(=O)NC3CCCC3)Cc3ccc(Cl)cc3)N2C=C1 (configuration not stated),-2.8,i,-0.2,12.0,-0.2
COCc1ccc(CN2CCC(CO)(CC3CCCCO3)CC2)o1 (configuration not stated),-9.3,i,-2.6,13.8,nt
O=C(CCSc1nc(-c2ccc3c(c2)OCO3)cc(C(F)(F)F)n1)NCc1ccco1,1.9,i,0.1,28.7,1.9
CCOC(=O)CNC(=O)OC1CCN2Cc3ccccc3N=C12 (configuration not stated),77.5*,i,-11.9,27.8,-10.2
O=C(O)CCC(=O)Nc1nc2nc(-c3ccccc3)cc(-c3ccccc3)n2n1,-4.7,+,-0.4,16.7,2.5
O=C1c2ccccc2NC(c2cccc(F)c2)N1Cc1ccco1 (configuration not stated),-14.8,i,-0.1,2.0,114.5*
CCCn1c(C2CCCN2c2nc(-c3cccc(Br)c3)cs2)nc2cc(Cl)c(Cl)cc21 (configuration not stated),4.1,i,-1.8,12.6,117.4*
Cc1cccc(-c2ccc([C@@H]3[C@@H](CO)N4CCCCN(S(=O)(=O)c5ccccc5C)C[C@@H]34)cc2)c1,-8.3,nt,nt,nt,nt
Cc1ccccc1NS(=O)(=O)c1ccc(C)c(C(=O)N2CCOCC2)c1,-2.4,i,-0.2,25.1,nt

# High-throughput results as filed in PubChem BioAssay.
